One assay addresses Albumin (Bos taurus) (UniProt P02769). Nature of the assay: bovine serum albumin binders on microarray, profiling panel, artefact control for SMM control protein annotation, biochemical, small-molecule microarray, Alexa647 label, 635/667 nm fluorescence (AID 1118).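 Note: score merges 667 nm emission intensity and signal-to-noise per printed compound spot.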 Particulars: BSA-A647 binding, fluorescence 635 nm, higher = more signal.
Assay [1] in a line: small-molecule microarray binders of probe aXIP, primary screen, biochemical, NeuroSMM set, 635/667 nm fluorescence (AID 1119).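 Note: probe is the protein aXip251-270 applied at 1 µg/mL to compound-printed slides; binding of probe to printed compounds measured as 667 nm fluorescence plus signal to noise.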 The conditions noted are these: higher = more signal, called active from +8 up or from −8 down.
Assay [2] is described as follows: small-molecule binders of probe aNOTCH3, primary screen, biochemical, small-molecule microarray, 635/667 nm fluorescence (AID 1120).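 Note: probe is a biotin-tagged antibody raised against NOTCH3 rather than NOTCH3 protein; score merges spot fluorescence near 667 nm with spot signal to noise.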 The conditions noted are these: higher = more signal.
Assay [3] can be described thus: small-molecule binders of probe aNOTCH2, primary screen, biochemical, small-molecule microarray, 635/667 nm fluorescence (AID 1121).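 Note: score merges feature fluorescence read at 667 nm with its signal to noise.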 Particulars: higher = more signal.
Assay [4] deals with Carbonic anhydrase 2 (Homo sapiens) (UniProt P00918). Nature of the assay: CAII small-molecule binders, profiling panel, biochemical, small-molecule microarray, Alexa647-labelled CAII (AID 1122). Particulars: CAII-A647 binding fluorescence, higher = more signal.
Assay [5] is described as follows: COS7 lysate on small-molecule microarray, probe aHis, 635 nm (AID 1123).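 Note: z-score combines 667nm fluorescence intensity with signal-to-noise per printed compound spot.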 The conditions noted are these: COS7 cell lysate, fluorescence, higher = more signal.
Assay [6] in a line: compound binding in COS7 lysate, probe aLAP1, primary screen, cell lysate, small-molecule microarray (AID 1124).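 Note: lysate comes from COS7 cells expressing LAP1 and is applied at 0.3 µg/mL; score merges spot fluorescence near 667 nm with signal-to-noise over triplicate slides.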 The conditions noted are these: probe aLAP1, fluorescence, higher = more signal.
The next assay relates to Sam68 (KHDRBS1). Description: Sam68 small-molecule binders, primary screen, biochemical, small-molecule microarray, 635 nm fluorescence (AID 1125).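 Note: score merges 667 nm channel intensity with signal to noise over triplicate slides.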 The conditions noted are these: small-molecule microarray binding, higher = more signal.
The test system of assay [7] is Chordin-like protein 2 (CHRDL2). Nature of the assay: CHRDL2 small-molecule binders, primary screen, biochemical, small-molecule microarray, 635 nm fluorescence (AID 1126).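 Note: printed compound slides probed with Chrdl2 protein at 4 µg/mL for 1 h at 4 C; score merges 667 nm emission intensity with signal to noise over three replicate slides.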 The conditions noted are these: small-molecule microarray binding, fluorescence 635 nm; higher = more signal.
The target of assay [8] is Concanavalin-A (Canavalia ensiformis) (UniProt P02866). Description: ConA small-molecule binders, primary screen, artefact control for SMM control protein annotation, biochemical, small-molecule microarray, Alexa647 label, 635 nm (AID 1127).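 Note: z combines 667 nm emission intensity with signal-to-noise across three replicate slides.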 The conditions noted are these: ConA-A647 binding fluorescence, higher = more signal.

Active and inactive are the calls of the source.

Chain of Albumin (Bos taurus) (P02769 whole entry, looked up): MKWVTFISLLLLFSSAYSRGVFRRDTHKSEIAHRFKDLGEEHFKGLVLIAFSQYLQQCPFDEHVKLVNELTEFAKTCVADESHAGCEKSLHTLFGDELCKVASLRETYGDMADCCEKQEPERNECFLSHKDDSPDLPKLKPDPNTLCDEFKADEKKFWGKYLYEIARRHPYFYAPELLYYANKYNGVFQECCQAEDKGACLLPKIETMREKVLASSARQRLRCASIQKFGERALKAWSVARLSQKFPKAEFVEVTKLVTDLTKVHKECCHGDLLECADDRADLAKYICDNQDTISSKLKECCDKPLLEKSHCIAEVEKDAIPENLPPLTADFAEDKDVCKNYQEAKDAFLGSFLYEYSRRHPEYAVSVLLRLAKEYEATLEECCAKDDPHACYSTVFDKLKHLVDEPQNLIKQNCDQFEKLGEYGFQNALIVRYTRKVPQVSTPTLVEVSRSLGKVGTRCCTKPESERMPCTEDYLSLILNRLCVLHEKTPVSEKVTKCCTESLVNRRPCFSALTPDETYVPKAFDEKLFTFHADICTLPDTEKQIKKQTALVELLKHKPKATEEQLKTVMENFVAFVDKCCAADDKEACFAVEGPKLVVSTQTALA
Chain of Concanavalin-A (Canavalia ensiformis) (P02866 whole entry, looked up): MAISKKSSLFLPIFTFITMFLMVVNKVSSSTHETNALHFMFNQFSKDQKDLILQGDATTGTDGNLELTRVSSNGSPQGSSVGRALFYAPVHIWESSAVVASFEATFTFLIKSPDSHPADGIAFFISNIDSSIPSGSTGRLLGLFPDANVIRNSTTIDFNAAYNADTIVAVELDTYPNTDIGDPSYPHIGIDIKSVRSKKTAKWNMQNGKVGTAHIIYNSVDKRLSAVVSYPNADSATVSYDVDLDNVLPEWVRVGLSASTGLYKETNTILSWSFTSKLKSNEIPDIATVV

On to `CCCCCCC#C[Si](O[C@H](c1ccccc1)c1cn([C@H](CO)Cc2ccccc2)nn1)(C(C)C)C(C)C`, for which the composite z-score is -0.188 with Albumin (Bos taurus); -0.158 in [2]; -0.14 in assay [3]; 0.855 in assay [4]; 1 in assay [5]; 0.256 in assay [6]. Also, the composite z-score is 0.729 with Sam68 (KHDRBS1), -0.346 in assay [7] and -0.0362 in [8]. Further, the composite Z-score in assay [1] was -0.377 (inactive).
Regarding `C=CCNC(=O)[C@@H]1[C@H]2C(=O)O[C@H](c3ccccc3)[C@H](c3ccccc3)N2[C@H](c2ccccc2OCCO)[C@@]12C(=O)N(C(=O)OCCOC)c1ccc(C#CCNC(N)=O)cc12`, the composite z-score in the assay with Albumin (Bos taurus) is 0.79; in [2], 0.184; in [3] it was -0.0772; in [4] it was 0.247; in assay [5], 1.47; in assay [6], 0.546. In addition, the composite z-score with Sam68 (KHDRBS1) was 1.32; in assay [7], -0.182; in assay [8] it was 0.959. In addition, the composite Z-score in [1] is -0.105 (inactive).
Regarding `CN1C(=O)C2C=CC(C(O)C3=C[C@H]4C[C@@H](C3)C4(C)C)N(Nc3ccccc3)C2C1=O` (stereo not given in full), the composite z-score was 0.566 with Albumin (Bos taurus); 0.169 in assay [2]; -0.0712 in assay [3]; 0.645 in assay [4]; 1.75 in assay [5]; -0.678 in [6]. Also, the composite z-score was found to be 1.31 in the assay with Sam68 (KHDRBS1), 0.307 in assay [7] and 0.782 in assay [8]. Moreover, the composite Z-score in assay [1] was -0.636 (inactive).
With `COc1ccc(C(O)C2C=CC3C(=O)NC(=O)C3N2Nc2ccccn2)c2ccccc12` (stereo not given), the composite z-score in the assay with Albumin (Bos taurus) was 0.304; in assay [2], -0.0431; in [3], -0.101; in [4] it was 0.879; in assay [5] it was 0.452; in [6], -0.14. Further, the composite z-score in the assay with Sam68 (KHDRBS1) was -0.328; in assay [7], 0.485; in [8] it was 0.495. Also, in assay [1], the composite Z-score was 0.224 (inactive).
Consider `CCOC1=C2C(CN(S(=O)(=O)c3ccc(C)cc3)C2c2ccc(C)cc2)C2C(=O)N(c3ccccc3)C(=O)C2C1` (stereo not given), for which the composite z-score in the assay with Albumin (Bos taurus) was 0.453; in [2] it was 0.24; in assay [3] it was -0.0665; in assay [4] it was 0.676; in assay [5], 1.58; in assay [6] it was 0.377. Further, the composite z-score in the assay on Sam68 (KHDRBS1) was 0.814; in [7] it was 0.479; in assay [8] it was 0.654. For the same molecule, the composite Z-score in [1] was 0.0045 (inactive).
Turning to `C=CCNC(=O)[C@H]1[C@@H]2C(=O)O[C@@H](c3ccccc3)[C@@H](c3ccccc3)N2[C@@H](c2ccc(OCCO)cc2)[C@]12C(=O)N(C(=O)OCCOC)c1ccccc12`, the composite z-score with Albumin (Bos taurus) is 0.262; in assay [2], 0.199; in assay [3], -0.0964; in assay [4], 0.381; in [5] it was 1.99; in assay [6], 0.503. In addition, the composite z-score turned out to be 1.3 in the assay on Sam68 (KHDRBS1), 0.176 in assay [7] and 1.14 in [8]. Moreover, the composite Z-score in assay [1] was 0.108 (inactive).
Regarding `O=C1O[C@H](c2ccccc2)[C@H](c2ccccc2)N2[C@H]1[C@@H](C(=O)N1CCN(c3ncccn3)CC1)[C@]1(C(=O)Nc3ccc(C#CC4=CCCCC4)cc31)[C@H]2c1ccc(O)cc1`, the composite z-score with Albumin (Bos taurus) is 0.444; in [2], 0.0533; in [3], -0.0282; in [4], 0.413; in assay [5] it was 1.81; in [6] it was 0.853. Besides, the composite z-score with Sam68 (KHDRBS1) is 1.3; in assay [7], -0.0356; in assay [8], 0.893. For the same molecule, in assay [1], the composite Z-score was -0.239 (inactive).
Consider `NC(=O)[C@@H]1[C@H]2C(=O)O[C@H](c3ccccc3)[C@H](c3ccccc3)N2[C@H](c2ccc(O)cc2)[C@@]12C(=O)Nc1ccc(C#CC3(O)CCCCCC3)cc12`, for which the composite z-score in the assay with Albumin (Bos taurus) is -0.425; in assay [2], -0.15; in assay [3] it was -0.175; in assay [4], 0.792; in assay [5], 0.514; in assay [6], -0.107. In addition, the figures for the composite z-score (with Sam68 (KHDRBS1); in assay [7]; in assay [8]) were -0.427, -0.571 and -0.107, respectively. Moreover, the composite Z-score in assay [1] was 0.339 (inactive).
On to `CN1C(=O)C2C=CC(C(O)c3cc(C(F)(F)F)cc(C(F)(F)F)c3)N(N3CCCCC3)C2C1=O` (stereo not given), for which the composite z-score with Albumin (Bos taurus) is 0.712; in [2] it was 0.0488; in [3], -0.0467; in [4], 0.551; in assay [5], 1.79; in assay [6], -0.33. The values for the composite z-score (in the assay with Sam68 (KHDRBS1); in assay [7]; in assay [8]) were 1.08, -0.672 and 0.768, respectively. The composite Z-score in assay [1] is 2.11 (inactive).
In the case of `CO[C@H]1O[C@H](CO)[C@@H](OC(=O)Nc2ccc(Br)cc2)[C@H](OC(=O)c2cc3ccccc3[nH]2)[C@H]1OC(=O)c1cc2ccccc2[nH]1`, the composite z-score with Albumin (Bos taurus) is 0.93; in assay [2] it was -0.04; in assay [3] it was -0.101; in assay [4], 0.386; in [5], 1.25; in assay [6], 0.451. The composite z-score was 1.33 with Sam68 (KHDRBS1), 0.283 in assay [7] and 1.14 in assay [8]. The composite Z-score in assay [1] is 0.907 (inactive).
With `COCCOC(=O)N1C(=O)[C@@]2(c3cc(C#CC4=CCCCC4)ccc31)[C@H](C(N)=O)[C@H]1C(=O)O[C@H](c3ccccc3)[C@H](c3ccccc3)N1[C@@H]2c1ccc(OCCO)cc1`, the composite z-score with Albumin (Bos taurus) is 0.588; in assay [2], -0.315; in [3], -0.259; in assay [4], 0.348; in assay [5] it was 0.763; in assay [6] it was 0.481. Moreover, the composite z-score was 1.3 with Sam68 (KHDRBS1), 0.0151 in assay [7] and 0.459 in [8]. Also, in assay [1], the composite Z-score is 0.362 (inactive).
For `CC(=O)NCCCC[C@@H]1NC(=O)[C@@H]2C[C@H](C(=O)NCCCCN(C)C)[C@H](c3cccc(OCCO)c3)N2C1=O`, the composite z-score is -0.374 in the assay with Albumin (Bos taurus); -0.186 in [2]; -0.112 in [3]; 0.57 in assay [4]; 0.944 in assay [5]; 0.511 in [6]. In addition, the values for the composite z-score (in the assay on Sam68 (KHDRBS1); in assay [7]; in [8]) were 0.259, 0.462 and 0.664, respectively. In [1], the composite Z-score was 0.714 (inactive).
For the molecule `C=CCN1C(=O)[C@]2(O[C@H](CCO)[C@@H]([Si](C)(C)c3ccc(OC)cc3)[C@@H]2C)c2cc(N3C(=O)c4cccc5cccc3c45)ccc21`, the composite z-score was 0.634 with Albumin (Bos taurus); -0.0377 in [2]; -0.0956 in [3]; 0.542 in assay [4]; 0.808 in assay [5]; 0.0553 in assay [6]. The composite z-score in the assay on Sam68 (KHDRBS1) was determined as 0.838; in assay [7], 0.0493; in assay [8] it was 0.795. Also, the composite Z-score in assay [1] was -0.106 (inactive).
With `Cc1ccc(S[C@]2(C(=O)NC(C)C)CC(=O)N(Cc3ccccc3Cl)[C@@H]2c2ccc(CO)cc2I)cc1`, the composite z-score with Albumin (Bos taurus) was 0.408; in [2] it was -0.469; in assay [3] it was -0.168; in assay [4], 0.779; in [5], 1.21; in assay [6] it was -0.147. In addition, the composite z-score in the assay on Sam68 (KHDRBS1) was 0.462; in assay [7], -0.793; in [8], -0.139. Further, the composite Z-score in assay [1] was 0.219 (inactive).
Take `[N-]=[N+]=NCc1ccccc1[C@@H]1OC(c2ccc(OCCCO)cc2)=N[C@]1(CCS(=O)(=O)c1ccccc1)C(=O)NCc1ccccc1`: the composite z-score with Albumin (Bos taurus) was 0.732; in assay [2] it was 0.946; in assay [3], 0.257; in assay [4], 0.694; in assay [5], 1.89; in assay [6], 1.77. Further, the composite z-score with Sam68 (KHDRBS1) came to 1.3; in assay [7] it was 0.518; in assay [8], 1.11. Also, the composite Z-score in assay [1] is 0.0035 (inactive).
In the case of `C=CCC(OC(C)=O)[C@@H]1[C@@H](N(Cc2ccc(-c3ccccc3)cc2)C(=O)Cc2ccc(F)cc2)c2cc(OCCCO)ccc2N1C(=O)c1ccc(-c2ccccc2)cc1` (stereo not given in full), the composite z-score is 0.127 with Albumin (Bos taurus); 0.0905 in assay [2]; -0.141 in [3]; -0.249 in assay [4]; -0.338 in assay [5]; 0.0362 in assay [6]. Moreover, the composite z-score with Sam68 (KHDRBS1) was 0.0072; in assay [7], 0.528; in assay [8] it was -0.136. Besides, the composite Z-score in assay [1] is -0.405 (inactive).

The values above are taken from PubChem BioAssay.
